The source of these data is ChEMBL document CHEMBL4513216, “Probing the Open Global Health Chemical Diversity Library for Multistage-Active Starting Points for Next-Generation Antimalarials” (ACS Infect Dis, 2020).

Structures are written as SMILES. The campaign covered roughly 69,000 compounds. About 8,600 (12%) showed an effect of 50% or more. The sample holds strong results, similar compounds and a random draw of the others, so the mix is not that of the screen.

For this test, the system named is Plasmodium berghei. Nature of the test: Screen against P. berghei liver stage (PbLuc), transformed with Luciferase, at 10uM. It counts as functional, HepG2. Conditions: tested at 10 uM.
`CC(=O)N(Cc1noc(C)n1)C1CCN(Cc2cc(C)on2)C1` (centres undefined): the INHIBITION is -6.62%.

In the case of `COc1ccc2c(c1)C(C(=O)NCCCN1CCN(C)CC1)CC(=O)N2` (centres undefined), the INHIBITION came to 26%.

For `Cc1cc(-c2nn(C)c(Cl)c2CN2CCOCC(O)C2)no1` (centres undefined), the INHIBITION stood at 41.8%.

In the case of `COc1c(C)cnc(CN2CCC(N(C)C(=O)C3CC3)CC2)c1C`, the INHIBITION is listed as -2.19%.

Consider `O=C(Cc1ccc2c(c1)OCCCO2)Nc1nnn[nH]1`, for which the INHIBITION was -5.38%.

Regarding `Cc1nc(CN2CCCC(CCc3cccc(C(F)(F)F)c3)C2)co1` (centres undefined), the INHIBITION is 62.4%.

Turning to `CN1CCCn2c(nc(CNC(=O)c3ccsc3)cc2=O)C1`, the INHIBITION stood at 35.8%.

Turning to `Cc1cnc(-n2cnnc2)c(-c2cccc3c2CCNC3)c1`, the INHIBITION was found to be 53.3%.

Regarding `N#CCCN(Cc1ccco1)C(=O)c1ccc(OCC2CC2)cc1`, the INHIBITION was 69.5%.

Consider `Cc1ncsc1C(=O)N1CCN(CCC(C)C)CC1`, for which the INHIBITION was 53.7%.

`COc1ccc(CNC(=O)N2CCN(C)[C@@H]3CS(=O)(=O)C[C@@H]32)cc1`: the INHIBITION came out at 0.891%.

As to `COc1cc(Cl)cc(CN2CCCC(N3CCOCC3)C2)c1OC` (centres undefined), the INHIBITION was 15.7%.

Consider `COC(=O)CCNC(=O)c1nnn(-c2ccc(C)cc2)c1C1CC1`, for which the INHIBITION turned out to be 49.8%.

`OCc1ccc(CN2CCC(n3cc(C4CCCCC4)nn3)CC2)o1`: the INHIBITION was 48.8%.

Consider `CCCC(=O)N(C)c1cccc2ncccc12`, for which the INHIBITION was determined as 77.8%.

With `Cc1cncnc1C1CCN(C(=O)C2(C)CCCCN2C)CC1` (centres undefined), the INHIBITION is on record as 1.45%.

Take `Cc1ccc(NC2CCN(C(=O)c3ccsc3)CC2)nn1`: the INHIBITION was 31.8%.

Turning to `O=C(CCCOc1ccccc1F)Nc1cc[nH]n1`, the INHIBITION turned out to be 11.5%.

Turning to `Cc1cncc(C(=O)N2CC[C@@]3(C[C@H](NS(C)(=O)=O)CCO3)C2)c1`, the INHIBITION was 54.4%.

As for `Cc1cccc(-c2noc(CN3CCCC3Cn3cncn3)n2)c1` (centres undefined), the INHIBITION was 19.4%.

Regarding `Cc1cccc(OCCC(=O)N2CCCN(C(N)=O)CC2)c1C`, the INHIBITION was found to be 15.5%.

In the case of `Cc1nc(CN2CCOC(Cn3cccn3)C2)nc2ccccc12` (centres undefined), the INHIBITION amounted to -31.8%.

Consider `CC(NC(=O)NCCCc1n[nH]c(N)c1C#N)c1ccc(Cl)cc1` (centres undefined), for which the INHIBITION is recorded as 7.08%.

On to `Cc1cc(CNc2ccc3nc(C)sc3c2)no1`, for which the INHIBITION worked out at -4.33%.

`c1cnnc(N2CCCC(NCc3ccc(-n4ccnc4)cc3)C2)c1` (centres undefined): the INHIBITION is given as 15.2%.

On to `CN(Cc1cn2c(n1)CN(C(=O)C1CCOCC1)CC2)Cc1ccco1`, for which the INHIBITION is -8.94%.

With `NC(=O)c1c(NC(=O)C2CCCO2)sc2c1CCc1ccccc1-2` (centres undefined), the INHIBITION amounted to -57.9%.

Consider `O=C(C1CC(F)(F)C1)N1C[C@@H]2CN(Cc3ccsc3)CCO[C@@H]2C1`, for which the INHIBITION is recorded as 41.6%.

Consider `Cn1cccc1C(=O)N1CCC2(CC1)CN(c1ccccc1)C(=O)CO2`, for which the INHIBITION is listed as 33.4%.

Consider `COc1cc(CNc2nncs2)cc(OC)c1OC`, for which the INHIBITION was 80.8%.

As for `CCc1ncc2c(n1)CN(Cc1cnc(C)cn1)CC2`, the INHIBITION worked out at 25.2%.

For `O=C(NCC1CC1)C1CCC2(CCN(C(=O)c3ccccn3)CC2)O1` (centres undefined), the INHIBITION is recorded as -3.44%.

With `Cc1ccc(S(=O)(=O)c2ncccc2CN2CCN(C)CC2)cc1`, the INHIBITION turned out to be 68.4%.

As to `CC(=O)N1CCN(C(=O)NCc2ccccc2Cn2cncn2)CC1`, the INHIBITION was found to be -56.4%.

Take `Cc1ccc(C(=O)N2CCc3ccc(=O)n(CCN(C)C)c3CC2)o1`: the INHIBITION was -17.2%.

Regarding `CC(C)(C)S(=O)(=O)CCNC(=O)c1ccc2cc[nH]c2c1`, the INHIBITION was -19.7%.

As to `CCOc1ccc(SCCS(=O)(=O)CC)cc1`, the INHIBITION was 3.84%.

Take `CC(NC(=O)N1CCCN(C)CC1)c1ccc2c(c1)OCCO2` (centres undefined): the INHIBITION is given as -9.39%.

As to `Cc1ccc(-c2cn[nH]c2C2CCCN(c3nccc(N)n3)C2)cc1` (centres undefined), the INHIBITION was 47.2%.

Consider `O=C1OCCN1CCSc1nnnn1C1CCOCC1`, for which the INHIBITION is 54.5%.

For `O=C(NCCCOc1cccnc1)c1cn(Cc2ccccc2F)nn1`, the INHIBITION is listed as 12.9%.

In the case of `Cc1nc(NS(=O)(=O)c2ccc(C)c(Br)c2)no1`, the INHIBITION turned out to be 68.3%.

For `CCS(=O)(=O)NCC(=O)NC1(C)CCc2ccccc2C1` (centres undefined), the INHIBITION was -9.39%.

For `c1ncn(CC2CCCN(CC3CCCCC3)C2)n1` (centres undefined), the INHIBITION is given as -1.75%.

Consider `Cn1cccc1C(=O)N1CC[C@H]2[C@@H]1CCC(=O)N2c1ccccc1`, for which the INHIBITION is on record as 43.8%.

With `CSCCC(Nc1nc(C)cc(C)n1)C(=O)NC1CCCC1` (centres undefined), the INHIBITION was 36.8%.

With `Cc1cc(C2CCN(C(=O)c3cnn(C)c3)CC2)ccn1`, the INHIBITION came to -4.51%.

As for `Cc1cc(N2CCCN(C(=O)CSCC3CC3)CC2)ccn1`, the INHIBITION is recorded as 37.6%.

`CC(=O)N1N=C(COc2ccc3c(c2)OCO3)OC1c1ccc(C)cc1` (centres undefined): the INHIBITION was -51.1%.

For `Cc1ccc(C(=O)N2CCC(Oc3cccc(C)c3C)CC2)c(=O)[nH]1`, the INHIBITION was determined as 45.5%.

`c1ccc2oc(N3CCCCC3Cn3cncn3)nc2c1` (centres undefined): the INHIBITION is reported as 55.5%.

In the case of `CCCc1cc(CN(C)C2CSCCSC2)n[nH]1`, the INHIBITION is reported as 51.1%.

Consider `O=C([C@H]1CCCO1)N1CCCC2(CCN(Cc3ccncc3)C2=O)C1` (some centres undefined), for which the INHIBITION came to 10.3%.

As to `Cc1noc(CN2CC=C(c3c[nH]c4ncccc34)CC2)n1`, the INHIBITION is 74.7%.

For the compound `CC(C)c1n[nH]c(C2CN(C(=O)CCn3ccccc3=O)CCO2)n1` (centres undefined), the INHIBITION was determined as 5.97%.

Take `CCc1cc(NCCNC(C)=O)nc(N2CCCC2)n1`: the INHIBITION is 48.2%.

As to `COc1ccc(C)cc1NC(=O)Nc1cnc(N2CCN(C)CC2)nc1`, the INHIBITION is given as 38.7%.

On to `CN1CCCC(c2cccc(-c3cccc(C(F)(F)F)c3)n2)C1` (centres undefined), for which the INHIBITION is given as 45.2%.

Regarding `Clc1ccc(CN(CCN2CCOCC2)Cc2cccnc2)c(Cl)c1`, the INHIBITION worked out at -49.4%.

As to `COCCN(Cc1ccc(F)cc1Cl)C(=O)c1cnn(C)c1C`, the INHIBITION turned out to be 80.2%.

For the compound `COCc1nc(CNc2cccc(-c3ncon3)c2)cs1`, the INHIBITION is -42.1%.

For `CC(Cn1cc(Br)cn1)C(=O)Nc1ccc(C(N)=O)cc1` (centres undefined), the INHIBITION was 72.7%.

`O=C1NCC(C(=O)Nc2ncc(Cc3cccc(F)c3)s2)N1` (centres undefined): the INHIBITION is given as 12.7%.

For `CN1C[C@@H](C(=O)N(C)C)[C@@]2(CCc3ccccc3C(=O)N2)C1`, the INHIBITION turned out to be 4.41%.

Turning to `CC(O)CN1CCN(C(=O)c2ccc(N3CCCC3)nn2)CC1` (centres undefined), the INHIBITION is recorded as -43.5%.

`COc1cc(C(=O)N(Cc2ccc(F)cc2)C2CC2)cc2c1OCCO2`: the INHIBITION is on record as 13.4%.

As to `Cc1cc(NC(=O)CN2CCn3c(nnc3C3CC3)C2)on1`, the INHIBITION was found to be 25.3%.

In the case of `Cc1c(Br)cnn1C(C)C(=O)Nc1nncs1` (centres undefined), the INHIBITION stood at 39.9%.

For `Cc1ncsc1C(=O)NC1CCN(Cc2ccc(C(N)=O)cc2)CC1`, the INHIBITION came to -12.2%.

Consider `CC(C)N1CCC(c2n[nH]cc2-c2ccnc(N)c2)C1` (centres undefined), for which the INHIBITION worked out at 26.5%.

On to `Cn1cc(CN2C[C@@H](N3CCCC3=O)[C@H]3OCCC[C@H]32)cn1`, for which the INHIBITION worked out at 29%.

For the compound `O=C(NCc1cncc2c1CCN(C1CCOCC1)C2)c1ccno1`, the INHIBITION is on record as 34.5%.

For the compound `COCCO[C@@H]1CCN(c2cc(OC)ncn2)[C@H]1Cc1cnn(C)c1`, the INHIBITION stood at 14.6%.

For the compound `CC(NC(=O)OC(C)(C)C)c1nnc(S(=O)(=O)Cc2ccc(Cl)cc2)o1` (centres undefined), the INHIBITION is -19.1%.

Turning to `Cc1nnc(SCCCNc2cc(C3CC3)ncn2)s1`, the INHIBITION came out at 58.8%.

Consider `O=S(=O)(c1ccc(Cl)cc1)N1CCc2nc(C3CCNCC3)ncc2C1`, for which the INHIBITION is 9.93%.

In the case of `Cn1nnnc1SCC1(O)CCCCC1`, the INHIBITION is 1.74%.

On to `c1cncc(COc2ccccc2CNC2CCc3ncnn3C2)c1` (centres undefined), for which the INHIBITION is reported as -4.823%.

In the case of `O=C(c1ccon1)N1CCCCC1c1nc2cc(F)ccc2[nH]1` (centres undefined), the INHIBITION amounted to 62.9%.
